The record followed here is PubChem BioAssay.

The term remaining activity denotes the signal under treatment as a percentage of the control signal. Usually viability stands for a read-out of living cells in per cent, often relative to untreated cells.

Assay [1] in a line: Wnt pathway potentiators raising nuclear beta-catenin – imaging, WNT3A-conditioned medium, mouse C2C12, NPC library, primary screen (AID 1117326; in the data active means nuclear beta-catenin stimulation mostly above about 4.2%, no sharp cut-off; inactive means mostly below about 10%). The conditions noted are these: stronger effect = higher value.
Assay [2] can be described thus: stimulators of insulin release from INS-1E, primary screen, cell-based, 5 mM glucose, NPC library (AID 1117329;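 active means compound raises insulin release from rat beta cells at 5 mM glucose, no numeric limit stated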). To be noted: rat INS-1E insulin secretion, at 10 µM, stronger effect = higher value.
Assay [3] in a line: growth inhibition of GSK3B-pretreated HCT116 cells – cell-based, CellTiter-Glo, 0.2 to 20 µM (AID 1117336;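 active means compounds lowering colon cancer cell viability after pretreatment blocking the GSK3B kinase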). The conditions noted are these: HCT116 viability after GSK3B inhibitor, at 20 µM, stronger effect = higher value. On the technique in general: Cellular ATP, detected with luciferase, serves as a proxy for viable cell number.
Assay [4] is described as follows: inhibition of endothelial tube formation, primary screen, imaging, VEGF stimulated, CD31 staining, tube area, NPC library (AID 1117340;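 active means compound that reduces growth-factor-driven endothelial tube area in a mixed cell culture, no cutoff stated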). The conditions noted are these: VEGF-stimulated ADSC/ECFC co-culture, at 10 µM, stronger effect = higher value.
Assay [5] can be described thus: GLP1 release stimulators, primary, NCI-H716, NPC library (AID 1117341;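 active means compound raises GLP1 secretion from the human gut endocrine cells, with no numeric limit stated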). To be noted: NCI-H716 cells, at 10 µM, stronger effect = higher value.
The nature of assay [6]: HCT116 colon cancer cell growth inhibition, primary screen, CellTiter-Glo luminescence, NPC library (AID 1117342;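 active means compounds that lower survival of HCT116 colon cancer cells in the luminescence readout, no numeric limit stated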). To be noted: at 20 µM (top of the series).
Assay [7] is described as follows: reduced SW480 viability measured with CellTiter-Glo, NPC library, primary (AID 1117343;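 active means compounds that lower viability of the colon cancer cells in the luminescence readout, with no numeric limit stated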). To be noted: CellTiter-Glo luminescence; at 20 µM (top of the series) unless noted.
Assay [8] in a line: NPC library primary testing for decreased DLD-1 cell viability via CellTiter-Glo (AID 1117346;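 active means compounds that lower survival of DLD-1 colon cancer cells in the luminescence readout, no cutoff given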). To be noted: DLD-1 viability, CellTiter-Glo luminescence; at 20 µM (top of the series).
For assay [9], the system named is Aerobactin synthetase IucA (Klebsiella pneumoniae). The assay can be described thus: inhibition of K. pneumoniae IucA enzyme – biochemical, Tocris library, absorbance (AID 1345561; call rule not given here;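 further: 100% = enzyme without compound and 0% = no enzyme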). To be noted: purified IucA enzyme assay, absorbance (OD) read-out; stronger effect = lower value;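 tested at 8 µM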.
The nature of assay [10]: viability loss with induced miR-34 in A549 – imaging, A549 dox-inducible miR-34, nuclei and caspase counts, primary screen (AID 1347080). To be noted: A549 miR-34 inducible, Hoechst nuclei count, 48 h.
Assay [11] in a line: galactose survival enhancers in mitochondrial complex I cybrids – cell-based, galactose medium, ATP luminescence, primary screen (AID 1645843;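 active means z-score of at least 1.8 in each of two replicates, scored against plate mean and spread of sample wells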;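 further: positive z means more ATP and so rescue of galactose-driven cybrid death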). The conditions noted are these: complex I mutant cybrid cells, 72 h, stronger effect = higher value.
Assay [12] is described as follows: viability loss in pontine glioma line – cell-based, SU-DIPG-XVII, MIPE5.0, CellTiter-Glo, qHTS, dose response (AID 1347060; cut-off not given, nearly all actives have AC50 up to about 26 µM). To be noted: CellTiter-Glo ATP luminescence.
Assay [13] in a line: viability loss in pontine glioma line – cell-based, SU-DIPG-XIII, MIPE4.0, CellTiter-Glo, qHTS, dose response (AID 1347061; cut-off not given, nearly all actives have AC50 up to about 37 µM;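 further: cells exposed to compound for 48 hours before readout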). The conditions noted are these: CellTiter-Glo ATP luminescence.
Assay [14] can be described thus: growth inhibition of DIPG cells – cell-based, MIPE4.0 library, CellTiter-Glo luminescence, qHTS (AID 1347066; cut-off not given, nearly all actives have AC50 up to about 30 µM;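 further: cells exposed to compound for 48 hours before readout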). The conditions noted are these: SU-DIPG-VI viability, CellTiter-Glo ATP luminescence.
A short description of assay [15]: growth inhibition of DIPG cells – cell-based, MIPE5.0 library, qHTS (AID 1347068; cut-off not given, nearly all actives have IC50 up to about 30 µM). To be noted: SU-DIPG-XXV viability. In general terms: Quantitative high-throughput screening tests each substance at several concentrations.
A short description of assay [16]: P. berghei load reduction in hepatocytes – cell-based, HepG2, luciferase luminescence, HepG2 viability, primary screen (AID 624349; in the data active means parasite load remaining mostly below about 12%, no sharp cut-off; inactive means mostly above about 10%;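 further: 100% = mean of DMSO negative control wells on the same plate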). To be noted: P. berghei liver stage in HepG2, luciferase luminescence, concentration not given here; parasite load remaining: stronger effect = lower value; viability: measured here: HepG2 viability without parasites.
A short description of assay [17]: MELAS cybrid and Rieske KO viability enhancers – cell-based, MELAS cybrids, Rieske KO mouse fibroblasts, CellTiter-Glo, primary screen (AID 1508586;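 active means mean z-score across replicates of 1.96 or higher in either the MELAS or the Rieske mutant cell line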;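 further: z relative to plate mean and SD of compound and empty wells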). To be noted: low glucose.
Assay [18] deals with NAD(+) hydrolase SARM1 (Homo sapiens) (UniProt Q6SZW1). As to the kind of experiment: blocking NAD cleavage by SARM1 SAM-TIR – cell lysate, NAD-Glo luminescence (AID 1508614;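 active means compound whose remaining NAD level is above about 45 nM, limit read from the data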). The conditions noted are these: SAM-TIR HEK293T lysate NADase, at 1 µM, stronger effect = higher value.
Where [19] appears, read: stronger effect = lower value, cell number ratio, induced over uninduced.
The mark [20] stands for this setting: measured here: relative caspase fold change +Dox/-Dox.
Setting [21] is: measured here: total cells with miR-34 induction, stronger effect = lower value.
The mark [22] stands for this setting: measured here: total cells without miR-34 induction.

Values joined by “and” are separate entries in the source; they are usually repeats but may differ in a detail not shown here. Equal entries are not always repeated. Inconclusive results are not listed. Active and inactive are the calls of the source.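 How the source made its calls, unless noted: active means compounds whose cell count with miR-34 switched on is under 0.7 times the count with it off; inactive means the rest.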

Chain of NAD(+) hydrolase SARM1 (Homo sapiens) (Q6SZW1 whole entry, looked up): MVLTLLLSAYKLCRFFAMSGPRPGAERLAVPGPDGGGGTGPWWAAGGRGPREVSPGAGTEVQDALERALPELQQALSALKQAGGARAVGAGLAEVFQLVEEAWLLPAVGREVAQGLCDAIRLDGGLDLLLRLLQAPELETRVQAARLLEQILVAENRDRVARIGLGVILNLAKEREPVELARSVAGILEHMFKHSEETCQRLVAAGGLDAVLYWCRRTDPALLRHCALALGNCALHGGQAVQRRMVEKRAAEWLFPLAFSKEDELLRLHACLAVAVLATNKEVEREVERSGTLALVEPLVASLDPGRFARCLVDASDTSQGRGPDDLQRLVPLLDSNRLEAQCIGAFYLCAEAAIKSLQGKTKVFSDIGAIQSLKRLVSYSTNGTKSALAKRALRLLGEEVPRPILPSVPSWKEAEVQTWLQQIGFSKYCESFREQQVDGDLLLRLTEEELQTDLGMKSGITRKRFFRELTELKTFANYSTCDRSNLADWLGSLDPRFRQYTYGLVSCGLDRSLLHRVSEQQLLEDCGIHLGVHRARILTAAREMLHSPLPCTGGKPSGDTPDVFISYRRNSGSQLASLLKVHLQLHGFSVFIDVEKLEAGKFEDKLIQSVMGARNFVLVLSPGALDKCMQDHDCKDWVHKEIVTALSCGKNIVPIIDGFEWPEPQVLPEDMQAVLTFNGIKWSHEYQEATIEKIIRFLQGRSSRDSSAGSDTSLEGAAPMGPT

Take `CC1(c2ccccc2)OC(C(=O)O)=CC1=O` (centres undefined): the nuclear beta-catenin stimulation was 0.9% (inactive) in [1] (at 10 µM) and 1.2% in assay [1] (stimulation, at 2 µM). Also, in assay [2], the insulin secretion stimulation was 0.9% (inactive). Moreover, the viability decrease in assay [3] is 1.95% (inactive). In assay [4], the tube area decrease was 0.2% (inactive). Besides, the GLP1 secretion stimulation in assay [5] is 1.1% (inactive). For the same compound, the inhibition of viability in [6] was -7.4% (inactive). In addition, the results for the viability decrease (inhibition) in assay [7] and in assay [8] were 4.5% (inactive) and 4.95% (inactive), respectively. For the same compound, the remaining activity in assay [9] is 122% (inactive). For the same compound, the fold change was 0.98 (inactive) in assay [10] (setting [19]) and 0.832 in assay [10] (setting [20]). The cell count is 9820 in assay [10] (setting [21]) and 10000 in assay [10] (setting [22]). The z-score in [11] was -0.34 (inactive).
Take `Nc1ccn(C2CO[C@H](CO)O2)c(=O)n1` (some centres undefined): the nuclear beta-catenin stimulation was 1.3% (inactive) in [1] (at 10 µM) and 0.3% in assay [1] (stimulation, at 2 µM). Besides, in assay [2], the insulin secretion stimulation was 2% (inactive). In assay [3], the viability decrease was -8.3% (inactive). Besides, the tube area decrease in assay [4] was 7.2% (inactive). Besides, the GLP1 secretion stimulation in assay [5] was 0.5% (inactive). Moreover, the inhibition of viability in assay [6] was 4.2% (inactive). In addition, the viability decrease (inhibition) in assay [7] was -18.8% (inactive); in assay [8] it was 3.7% (inactive). For the same compound, the outcome in assay [12], in [13], in [14] and in assay [15] was inactive.
For `CC1(COc2ccc(CC3SC(=O)NC3=O)cc2)CCCCC1` (centres undefined), the nuclear beta-catenin stimulation was 2.4% (inactive) in assay [1] (at 10 µM) and 1.5% in assay [1] (stimulation, at 2 µM). Moreover, in assay [2], the insulin secretion stimulation is 1.9% (inactive). In addition, in [3], the viability decrease was 99% (active). In assay [4], the tube area decrease is 14% (inactive). Further, in assay [5], the GLP1 secretion stimulation is 6.6% (inactive). Moreover, the inhibition of viability in assay [6] is 101% (active). Further, the viability decrease (inhibition) in assay [7] was 146% (active); in assay [8], 105% (active). For the same compound, in assay [9], the remaining activity was 110% (inactive). Moreover, the fold change in [10] (setting [19]) was 0.913 (inactive) and 1.03 (inactive) and 0.948 (inactive); in assay [10] (setting [20]), 1.87 and 1.11 and 0.669. Moreover, the cell count in assay [10] (setting [21]) is 5590 and 5930 and 7780; in [10] (setting [22]), 6130 and 5780 and 8200. Further, the z-score in assay [11] was -0.49 (inactive).
`CC(=O)[C@H]1CC[C@H]2[C@@H]3CC=C4C[C@@H](O)CC[C@]4(C)[C@H]3CC[C@]12C`: in [16], the parasite load remaining was 90.8% (inactive) and 62.2% (inactive) and 6.53% (inactive). The viability in assay [16] was 110% and 79.4% and 65.5%. For the same compound, the nuclear beta-catenin stimulation was 3% (inactive) in [1] (at 10 µM) and 1.6% in assay [1] (stimulation, at 2 µM). For the same compound, the insulin secretion stimulation in assay [2] is -2% (inactive). For the same compound, in assay [3], the viability decrease is 7.55% (inactive). Further, the tube area decrease in assay [4] was 8.7% (inactive). The GLP1 secretion stimulation in assay [5] was 1.9% (inactive). Also, the inhibition of viability in [6] was -2.4% (inactive). The viability decrease (inhibition) is 82% (active) in [7] and 18.9% (inactive) in [8]. The compound was classed as inactive in [12], in [13], in assay [14] and in assay [15]. Besides, the fold change in assay [10] (setting [19]) was 0.857 (inactive) and 0.834 (inactive); in [10] (setting [20]) it was 1.38 and 1.19. The cell count in assay [10] (setting [21]) was 8970 and 9160; in assay [10] (setting [22]) it was 10500 and 11000. Also, the z-score is 0.44 (inactive) and 0.49 (inactive) in assay [17] (MELAS cybrid survival, CellTiter-Glo 48 h, stronger effect = higher value); 0.646 and 0.0253 in [17] (Rieske KO mouse fibroblast survival, CellTiter-Glo 72 h); -1.23 (inactive) in assay [11]. For the same compound, the remaining NAD in assay [18] is 10 nM (inactive).
Take `Cc1[nH]c(=O)c(C#N)cc1-c1ccc2nccn2c1`: the nuclear beta-catenin stimulation in [1] (at 10 µM) is -1.8% (inactive); in assay [1] (stimulation, at 2 µM), -0.5%. In addition, the insulin secretion stimulation in [2] is 3% (inactive). Also, the viability decrease in [3] was -9.8% (inactive). In addition, in [4], the tube area decrease is -3.8% (inactive). The GLP1 secretion stimulation in assay [5] is -0.6% (inactive). Also, the inhibition of viability in assay [6] was -1.6% (inactive). In addition, the viability decrease (inhibition) in assay [7] is 0.1% (inactive); in [8], -7.8% (inactive). For the same compound, the call in assay [12], in assay [13], in assay [14] and in [15] was inactive. For the same compound, the fold change in assay [10] (setting [19]) was 0.996 (inactive); in [10] (setting [20]), 0.805. The values for the cell count in [10] (setting [21]) and in assay [10] (setting [22]) were 9250 and 9290, respectively. In addition, in [11], the z-score is 0.905 (inactive).
